Source: PubChem BioAssay (NCI)
Compounds without any hit were thinned out: in the full panel of roughly 79,000, 15% have a hit. Activity calls are given as the source filed them. Cut-off read from the data, not from the text of the source: active = growth inhibition above about 70%; inactive = the rest.

What was measured:
[1] = NCI Yeast Anticancer Drug Screen. Data for the wt2 strain (AID 169);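 note: 0% = growth of vehicle-treated yeast cultures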; conditions: S. cerevisiae wt2 strain growth inhibition, stronger effect = higher value
Summary of the method: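 The panel's yeast strains carry defined changes in DNA repair or cell cycle genes. Each strain is grown with compound, and growth loss is scored relative to vehicle.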

[2] = NCI Yeast Anticancer Drug Screen. Data for the mlh1 strain (AID 171);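 note: 0% = growth of vehicle-treated control cultures of the same strain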; conditions: S. cerevisiae mlh1 strain growth inhibition, stronger effect = higher value
Summary of the method: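 Inhibition values reflect reduced yeast growth in the presence of compound, referenced to vehicle controls, using a strain chosen for its alteration in DNA repair or cell cycle control.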

[3] = NCI Yeast Anticancer Drug Screen. Data for the sgs1 strain (AID 173);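 note: 0% = growth of vehicle-only control cultures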; conditions: S. cerevisiae sgs1 mutant, stronger effect = higher value
Summary of the method: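 Vehicle-treated cultures served as reference for growth inhibition of a yeast strain altered in DNA damage repair or cell cycle control after compound exposure.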

[4] = NCI Yeast Anticancer Drug Screen. Data for the mlh1 rad18 strain (AID 175); conditions: S. cerevisiae mlh1 rad18 strain growth inhibition, stronger effect = higher value
Summary of the method: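 Inhibition values reflect reduced growth of mutant yeast versus vehicle-treated controls following compound exposure; the mutations affect DNA damage repair.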

[5] = NCI Yeast Anticancer Drug Screen. Data for the rad18 strain (AID 177); conditions: S. cerevisiae rad18 mutant growth inhibition, stronger effect = higher value
Summary of the method: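 Steps: expose repair-mutant yeast to compound; measure growth; express as inhibition relative to vehicle control.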

[6] = NCI Yeast Anticancer Drug Screen. Data for the rad52 strain (AID 147);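 note: 0% = growth of vehicle-treated control cultures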; conditions: S. cerevisiae rad52 mutant growth inhibition, stronger effect = higher value
Summary of the method: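 Inhibition of yeast growth, referenced to vehicle controls, was the measured output for a strain with defective DNA damage repair.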

[7] = NCI Yeast Anticancer Drug Screen. Data for the wt1 strain (AID 149);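 note: 0% = growth of vehicle-treated wt1 cultures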; conditions: S. cerevisiae wt1 strain (SPY 50644) growth inhibition, stronger effect = higher value
Summary of the method: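 Readout: yeast growth inhibition, normalised to vehicle controls, in the wt1 strain exposed to test compounds.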

[8] = NCI Yeast Anticancer Drug Screen. Data for the rad50EPP+ strain (AID 151);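 note: 0% = growth of vehicle-treated control cultures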; conditions: S. cerevisiae rad50 mutant strain, stronger effect = higher value
Summary of the method: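 Genetically defined yeast (rad50EPP+, DNA damage repair alteration) is grown with compound, and inhibition of growth is expressed relative to vehicle-treated controls.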

[9] = NCI Yeast Anticancer Drug Screen. Data for the mgt1 strain (AID 153); conditions: S. cerevisiae mgt1 mutant growth inhibition, stronger effect = higher value
Summary of the method: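 In the mgt1 strain, test compounds were added and growth inhibition was determined relative to vehicle-treated controls.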

[10] = NCI Yeast Anticancer Drug Screen. Data for the rad50 strain (AID 155);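 note: 0% = growth of vehicle-only cultures of the same strain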; conditions: S. cerevisiae rad50 strain growth inhibition, stronger effect = higher value
Summary of the method: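 Compounds were tested on a yeast strain with an engineered DNA damage repair alteration; the reported value is growth inhibition normalised to vehicle treatment.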

[11] = NCI Yeast Anticancer Drug Screen. Data for the mec2-1 strain (AID 157); conditions: S. cerevisiae mec2-1 strain, stronger effect = higher value
Summary of the method: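 Each compound was tested on mec2-1 yeast, a strain altered in DNA damage repair or cell cycle control. Growth inhibition is reported relative to vehicle.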

[12] = NCI Yeast Anticancer Drug Screen. Data for the rad14 strain (AID 159);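 note: 0% = growth of vehicle-treated control cultures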; conditions: S. cerevisiae rad14 strain growth inhibition, stronger effect = higher value
Summary of the method: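 Compound-treated yeast with a defined DNA-repair lesion; growth inhibition normalised to vehicle-treated cultures.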

[13] = NCI Yeast Anticancer Drug Screen. Data for the sgs1 mgt1 strain (AID 161);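 note: 0% = growth of cultures given vehicle only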; conditions: S. cerevisiae sgs1 mgt1 strain, stronger effect = higher value
Summary of the method: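 Mutant yeast exposed to compound; growth scored against vehicle-only wells.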

[14] = NCI Yeast Anticancer Drug Screen. Data for the CLN2oe strain (AID 163);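 note: 0% = growth of vehicle-only control cultures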; conditions: S. cerevisiae CLN2oe strain, stronger effect = higher value
Summary of the method: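 First, the altered yeast strain was treated with each compound; second, its growth was measured; finally, inhibition was derived by comparison with vehicle controls.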

[15] = NCI Yeast Anticancer Drug Screen. Data for the cln2 rad14 strain (AID 165);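 note: 0% = growth equal to vehicle treated cultures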; conditions: S. cerevisiae cln2 rad14 strain, stronger effect = higher value
Summary of the method: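 Test compounds were added to cln2 rad14 yeast cultures; inhibition of growth was then determined by comparison with vehicle treatment.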

[16] = NCI Yeast Anticancer Drug Screen. Data for the bub3 strain (AID 167); conditions: S. cerevisiae bub3 mutant strain, stronger effect = higher value
Summary of the method: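 Growth of a checkpoint-deficient yeast mutant is measured after compound exposure. Values represent inhibition relative to vehicle.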

[17] = at 5.0 µM (retest, dose inferred, filed as 0.5)
[18] = at 50.0 µM (retest, dose inferred, filed as 5.0)

Measured: growth inhibition

NNc1c(F)c(F)cc(F)c1F
inactive: [1]; at 1.2 µM -27% | [1]; at 3.7 µM -24% | [1]; at 11.0 µM -22% | [1]; at 33.0 µM -20% | [1]; at 100.0 µM -13% | [2]; at 1.2 µM -12% | [2]; at 3.7 µM -7% | [2]; at 11.0 µM -6% | [2]; at 33.0 µM 5% | [2]; at 100.0 µM 42% | [3]; at 1.2 µM -3% | [3]; at 3.7 µM 8% | [3]; at 11.0 µM 18% | [3]; at 33.0 µM 32% | [3]; at 100.0 µM 66% | [4]; [17] 7% | [4]; [18] 36% | [4]; at 50.0 µM 25% | [5]; at 1.2 µM -9% | [5]; at 3.7 µM -20% | [5]; at 11.0 µM -17% | [5]; at 33.0 µM -20% | [5]; at 100.0 µM 6%

CC(=O)OCc1ccc(O)c(C=O)c1
active: [10]; at 50.0 µM 77.5% | [12]; at 100.0 µM 81% | [13]; [18] 89% | [16]; [18] 82%
inactive: [6]; at 1.2 µM 1% | [6]; at 3.7 µM 1% | [6]; at 11.0 µM -10% | [6]; at 33.0 µM 18% | [6]; at 100.0 µM 57% | [7]; at 1.2 µM -26% | [7]; at 3.7 µM -4% | [7]; at 11.0 µM -23% | [7]; at 33.0 µM 8% | [7]; at 100.0 µM 18% | [8]; at 1.2 µM -6% | [8]; at 3.7 µM -2% | [8]; at 11.0 µM -10% | [8]; at 33.0 µM 14% | [8]; at 100.0 µM 60% | [9]; at 1.2 µM -24% | [9]; at 3.7 µM -17% | [9]; at 11.0 µM -18% | [9]; at 33.0 µM 6% | [9]; at 100.0 µM 25% | [10]; at 1.2 µM -5% | [10]; at 3.7 µM -20% | [10]; [17] 16% | [10]; at 11.0 µM 10% | [10]; at 33.0 µM 6% | [10]; [18] 66% | [10]; at 100.0 µM 59% | [11]; at 1.2 µM -13% | [11]; at 3.7 µM -13% | [11]; [17] 0% | [11]; at 11.0 µM -29% | [11]; at 33.0 µM -11% | [11]; [18] 41% | [11]; at 50.0 µM 56.9% | [11]; at 100.0 µM 35% | [12]; at 1.2 µM -5% | [12]; at 3.7 µM -2% | [12]; at 11.0 µM 2% | [12]; at 33.0 µM 14% | [13]; [17] 36% | [13]; at 50.0 µM 62.5% | [14]; at 1.2 µM -5% | [14]; at 3.7 µM 1% | [14]; at 11.0 µM 11% | [14]; at 33.0 µM -12% | [14]; at 100.0 µM -2% | [15]; [17] 15% | [15]; [18] 30% | [15]; at 50.0 µM 49.7% | [16]; at 1.2 µM -7% | [16]; at 3.7 µM -7% | [16]; [17] 25% | [16]; at 11.0 µM -7% | [16]; at 33.0 µM -8% | [16]; at 50.0 µM 2.85% | [16]; at 100.0 µM -11% | [1]; at 1.2 µM -36% | [1]; at 3.7 µM -30% | [1]; at 11.0 µM -28% | [1]; at 33.0 µM -11% | [1]; at 100.0 µM 32% | [2]; at 1.2 µM 0% | [2]; at 3.7 µM -7% | [2]; at 11.0 µM -5% | [2]; at 33.0 µM 24% | [2]; at 100.0 µM 30% | [3]; at 1.2 µM -11% | [3]; at 3.7 µM -5% | [3]; at 11.0 µM 10% | [3]; at 33.0 µM 34% | [3]; at 100.0 µM 63% | [4]; [17] 26% | [4]; [18] 61% | [4]; at 50.0 µM 48.7%

Cc1ccc(CCC2=CCCc3c2ccc2ccccc32)cc1
inactive: [6]; at 1.2 µM -1% | [6]; at 3.7 µM -3% | [6]; at 11.0 µM 0% | [6]; at 33.0 µM 1% | [6]; at 100.0 µM 0% | [7]; at 1.2 µM -3% | [7]; at 3.7 µM -4% | [7]; at 11.0 µM -5% | [7]; at 33.0 µM -8% | [7]; at 100.0 µM -9% | [8]; at 1.2 µM -3% | [8]; at 3.7 µM 5% | [8]; at 11.0 µM 13% | [8]; at 33.0 µM 40% | [8]; at 100.0 µM 58% | [9]; at 1.2 µM -4% | [9]; at 3.7 µM -3% | [9]; at 11.0 µM -3% | [9]; at 33.0 µM -8% | [9]; at 100.0 µM -39% | [10]; at 1.2 µM -1% | [10]; at 3.7 µM -2% | [10]; [17] -7% | [10]; at 11.0 µM 0% | [10]; at 33.0 µM -1% | [10]; [18] -25% | [10]; at 50.0 µM 11.1% | [10]; at 100.0 µM 2% | [11]; at 1.2 µM -4% | [11]; at 3.7 µM -5% | [11]; [17] 44% | [11]; at 11.0 µM -5% | [11]; at 33.0 µM -4% | [11]; [18] 31% | [11]; at 50.0 µM 6.45% | [11]; at 100.0 µM 5% | [12]; at 1.2 µM -4% | [12]; at 3.7 µM -4% | [12]; at 11.0 µM 0% | [12]; at 33.0 µM 6% | [12]; at 100.0 µM 13% | [13]; [17] 5% | [13]; [18] 10% | [13]; at 50.0 µM 33% | [14]; at 1.2 µM -5% | [14]; at 3.7 µM -2% | [14]; at 11.0 µM -9% | [14]; at 33.0 µM -5% | [14]; at 100.0 µM 9% | [15]; [17] 6% | [15]; [18] -10% | [15]; at 50.0 µM 16.8% | [16]; at 1.2 µM -4% | [16]; at 3.7 µM -2% | [16]; [17] 63% | [16]; at 11.0 µM -4% | [16]; at 33.0 µM 5% | [16]; at 50.0 µM 33.8% | [16]; at 100.0 µM 15% | [1]; at 1.2 µM -3% | [1]; at 3.7 µM -5% | [1]; at 11.0 µM -5% | [1]; at 33.0 µM -8% | [1]; at 100.0 µM -8% | [2]; at 1.2 µM -3% | [2]; at 3.7 µM -4% | [2]; at 11.0 µM -4% | [2]; at 33.0 µM -1% | [2]; at 100.0 µM 4% | [3]; at 1.2 µM -5% | [3]; at 3.7 µM -4% | [3]; at 11.0 µM -1% | [3]; at 33.0 µM 0% | [3]; at 100.0 µM 3% | [4]; [17] 38% | [4]; [18] 16% | [4]; at 50.0 µM 16.9% | [5]; at 1.2 µM -4% | [5]; at 3.7 µM -1% | [5]; at 11.0 µM -2% | [5]; at 33.0 µM -2% | [5]; at 100.0 µM 2%
active: [16]; [18] 84%
